ALOX12 inh – inhibitors of human 12S-lipoxygenase ALOX12; P18054; purified 12hLO, xylenol orange hydroperoxide absorbance; Potency, µM (series often up to 108 µM), usual class: inhibitors; hit rate 1.1% among 580,000; AID 1671190
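Purified human 12hLO (150 nM final) in 25 mM Hepes, 0.01% Triton X-100, pH 7.0 was preincubated 15 min at room temperature with compound. Then 40 uM arachidonic acid was added, 30 min. Hydroperoxide was read by Fe-XO absorbance ratio 573/405 nm.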
Anesthetic bind – binds horse apoferritin like a general anesthetic | apoferritin/1-aminoanthracene competitive binding, fluorescence | AID 485281 | Potency, µM (highest dose often 77.5 µM), usual class: inhibitors | hit rate 0.074% among 350,000 | P02791; note: nearly all actives have a fitted effect of over 20% in size
Target sequence (P02791 2-175 limits assumed): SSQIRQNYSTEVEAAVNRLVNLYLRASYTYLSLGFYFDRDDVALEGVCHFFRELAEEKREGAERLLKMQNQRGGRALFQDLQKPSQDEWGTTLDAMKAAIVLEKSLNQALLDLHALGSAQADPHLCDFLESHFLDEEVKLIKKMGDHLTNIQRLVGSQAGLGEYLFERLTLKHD
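10 uM apoferritin + 50% sat. 1-AMA, PBS; cpd 10 min RT; Ex380/Em535 endpoint; normalized to free probe vs complex; 4-param Hill fit; propofol titration as pos. ctrl.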
BCR signal inh – chronic active BCR signaling inhibition. ABC-DLBCL IkBa-CBG/CBR reporter, luminescence ratio, 4 h. Potency, µM (top dose mostly 46.1 µM), most hits filed as inhibitors. AID 493014. hit rate 0.05% among 340,000; active = well fitted inhibition curve with a large enough effect in the signal ratio, with a control signal flat, not every such curve was filed as active; inconclusive = small, poorly fitted or top-dose-only effect, or effect the other way, or a change in a side signal; the % refers to the signal ratio
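Cell line TMD8 (human ABC DLBCL), stably expressing tet-inducible CBG68-IkBa fusion and CBR; IMDM/0.5% FBS; cpd up to 46 uM; dox induction, 4 h, 37C/5% CO2; dual luminescence; green/red ratio; MG132 control.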
GRP78 ERSR act – inducers of ER stress response in human glioma cells; U87-MG GRP78 promoter luciferase reporter, 16 h; hit rate 0.02% among 420,000; Potency, µM, hits mostly activators; note: series mostly up to about 76 µM; nearly all actives have a fitted effect of over 35% in size
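ERSR induction read as luciferase luminescence (Bright-Glo, 10 min at room temperature) in stably transfected human U87-MG glioma cells exposed to compounds for 16 h, using GRP78 as sensor.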
Hits are given with their value; n = inactive; u = inconclusive; x = not tested or not shown; ! = not active in a repeat. Compounds with a hit are over-represented: about 1.1% of the library has one in this group of screens. Unless noted, calls come from the whole dose curve; as a rule, active = well fitted curve in the direction sought with a large enough effect; inconclusive = small, poorly fitted or top-dose-only effect, or another doubt; inactive = no such curve, though single readings can be large; an effect the other way counts as inactive or inconclusive.

SMILES	ALOX12 inh	Anesthetic bind	BCR signal inh	GRP78 ERSR act
CCCCn1c(=O)c2ccccc2n2c(=S)[nH]nc12	6.3µM	n	n	n
CN(Cc1ccco1)C(=O)c1cc(-c2ccccn2)nc2ccccc12	n	x	x	x
O=C(O)CCc1ccc(-c2ccc(Cl)cc2)n1Cc1ccco1	39.8µM	n	u	n
CC(=O)c1csc(NC(=O)Cn2ccc(=O)n(C)c2=O)n1	n	x	x	x
COc1cc(/C=C2\SC(c3ccccc3)=NC2=O)cc(Cl)c1O	8.9µM	n	n	n
Cc1nn(C)c(C)c1NC(=O)C(C)OC(=O)c1ccc2c(c1)NC(=O)CS2 (configuration not stated)	n	x	x	x
CN1CCCN(C(=O)c2cn3ccnc(-c4ccccc4)c3n2)CC1	n	x	x	x
CN(C)C(=O)CCc1c(-c2ccc(F)cc2)[nH]c2ccc(F)cc12	n	x	x	x
Cc1cc2nn(-c3ccc(Cl)cc3)nc2cc1N	7.08µM	n	u	n
COc1cc(F)ccc1-c1ccc(=O)n(Cc2ccc(F)cc2Cl)n1	n	x	x	x
O=C(c1cnccn1)N1CC(=O)N2[C@H](C1)[C@@H](c1ccc(Br)cc1)[C@@H]2CO	5.6µM	x	x	x
O=C(NCC(O)COc1cccc(F)c1)c1ccoc1 (configuration not stated)	n	x	x	x
O=C(O)c1ccc(NC(=O)c2cc(-c3ccco3)nc3ccccc23)cc1	7.9µM	x	x	x
COc1ccc(-c2cc3nccn3c(Nc3ncccc3C(N)=O)n2)cc1OC	1.4µM	x	x	x
Cc1ccc([N+](=O)[O-])cc1S(=O)(=O)N1CCNCC1	n	n	n	n
O=c1c(-c2ccco2)nc2ccccc2n1/C=C(/c1ccc(C(F)(F)F)cc1)n1c(=O)[nH]c2ccccc21	15.8µM	x	x	x
Cc1ccccc1N/N=C1\CCCNC1=O	4.47µM	n	n	n
C=CCn1c(SCC(=O)Nc2ccc(Br)cc2)nc(O)cc1=O	3.2µM	x	x	n
CSc1ccc(/C=N/Nc2ccc(F)cc2F)cc1	1.8µM	x	x	x
O=C(Nc1cccnc1)c1ccc(Br)s1	n	n	u	n
COc1ccc2c(c1)CC/C(=C/c1ccncc1)C2=O	x	n	u	n
CNC(=O)c1sc(-c2ccccc2)nc1C	n	n	u	n
O=C(O)c1cc(-c2ccco2)nc2cc3ccccc3cc12	20µM	n	u	n
COc1ccccc1Nc1nc(-c2cc(C)ccc2C)cs1	10µM	x	x	x
Cc1cc(O)c2c(C)c(CC(=O)NCc3ccc(F)cc3)c(=O)oc2c1	n	x	x	x
SMILES	ALOX12 inh	Anesthetic bind	BCR signal inh	GRP78 ERSR act
Cc1ccc(-c2nnc3n2N=C(c2ccccc2)CS3)cc1	n	n	u	n
COc1ccc(C2Cn3cnc(C(=O)N4CCC(C(=O)Nc5ccccc5F)CC4)c3CO2)cc1 (configuration not stated)	n	x	x	x
CC(C)(C)NC(=O)C(c1cccc2ccccc12)n1c(=O)c(-c2ccco2)nc2ccccc21 (configuration not stated)	44.7µM	x	x	x
Oc1c(CN2CCOCC2)cc(CN2CCOCC2)c(O)c1O	n	x	x	n
COc1cncc(Nc2ncc(-c3cccc(F)c3)c3c2OCC3)c1	n	x	x	x
O=C(NC1CC1)[C@@H]1CN(Cc2ccc(Cl)cc2F)C[C@H]1CO	44.7µM	x	x	x
Cc1ccc(CN2CCc3oc(C)c(C(=O)NC4CCCC4)c3C2)cc1	25µM	x	x	x
Cc1cc(C(=O)NC(C)c2ccc3c(c2)OCO3)cs1 (configuration not stated)	n	n	n	n
COCCN1C(=O)[C@@H]2C[C@@H](CN2Cc2nccn2C)Oc2ccccc21	n	x	x	x
NC(=O)C1CCN(C(=O)Cn2ccc3cc(Br)ccc32)CC1	n	x	x	x
CC(C)[C@@H]1Cc2[nH]c(=S)[nH]c(=O)c2[C@H](CCc2ccccc2)O1	45µM	x	x	x
O=C(O)CN1C(=O)/C(=C/C=C/c2ccccc2)SC1=S	n	n	n	n
CC(=O)c1ccc(N2CCN(C(=O)CNC(=O)NCc3ccc(F)cc3)CC2)cc1	n	x	x	x
S=c1[nH]nc(-c2ccccn2)n1/N=C/c1ccccc1	u	n	n	n
Cc1cc(C(=O)NC(=S)Nc2cccc(C(=O)O)c2C)ccc1[N+](=O)[O-]	20µM	n	u	n
CC(C)CCn1c(COc2ccccc2)n[nH]c1=S	16µM!	n	n	n
FC(F)(F)c1ccccc1Cc1c(-c2ccc(Cl)cc2)nc2ccc(Cl)cn12	u	x	x	n
CCN1C(=O)N[C@H](c2ccc(Br)cc2)C(C(C)=O)=C1C	n	n	n	n
O=C(O)C(c1c[nH]c2cc(Cl)ccc12)N1CCN(Cc2ccccn2)CC1 (configuration not stated)	n	x	x	x
N#C/C(=C/c1ccccc1Cl)c1nc2ccccc2c(=O)[nH]1	n	n	x	n
Cc1nn(-c2ccccc2)c(N2CCCC2)c1/C=N/NC(=S)Nc1cc(C(F)(F)F)ccc1Cl	u	n	u	n
CNc1oc(-c2cc(S(=O)(=O)N(C)c3ccccc3)c(C)o2)nc1C#N	n	x	x	x
O=C(NC(=S)NCC1CCCO1)c1ccccc1Br (configuration not stated)	n	n	n	n
CC(C)(C)C(=O)NC(=S)NNC(=O)C(c1ccccc1)c1ccccc1	x	n	n	22µM
CC(=O)Nc1ccccc1-c1ccccc1[N+](=O)[O-]	n	x	x	n
SMILES	ALOX12 inh	Anesthetic bind	BCR signal inh	GRP78 ERSR act
O=C(CN(CCc1ccccc1)S(=O)(=O)c1ccccc1)NCc1ccc(Cl)cc1	n	n	x	n
O=C(Nc1cccc(S(=O)(=O)Nc2ccccc2F)c1)c1ccc2ccccc2n1	u	u	n	n
COc1ccc(-c2c(NC(=O)c3ccc(F)cc3)oc3ccccc3c2=O)cc1	n	x	x	x
O=C1Cc2cc(-c3csc(NC4CCCCC4)n3)cc3c2N1CCC3	11µM	x	x	x
COc1cc(Nc2nc3ccccc3nc2C(=O)OC(C)C)cc(OC)c1	6.31µM	x	x	x
Cc1ccc(N(C)C(=O)c2cc(-c3ccco3)nc3ccccc23)cc1	35.5µM	x	x	x
CC1CCN(C(=S)NC(=O)c2ccccc2)CC1	n	n	n	n
CC(C)(O)C(=O)NNC(=S)Nc1cccc(C(F)(F)F)c1	n	n	n	n
Cc1cc(C)c(C)c(OCC(=O)N2CCCCCC2)c1	n	20µM	u	n
CCN(CC)C(=O)CC(c1cc(OC)c(OC)c(OC)c1)c1c(OC)cc(OC)c2c(-c3ccccc3)cc(=O)oc12 (configuration not stated)	39.8µM	u	n	n
Cc1cc(SCC(=O)NC(=O)NCc2ccco2)nc2c(C)cccc12	22µM	u	n	n
COc1ccc(C(=O)N2CCC3(CC2)NC(=O)N(c2cccc(F)c2)N3)cc1F	2µM	x	x	x
COc1ccc(NS(=O)(=O)c2cccc(-c3n[nH]c(=S)n3Cc3ccccc3)c2)cc1	32µM	n	n	n
CCOC(=O)C1C(=O)C=C(/C=C/c2ccccc2)CC1c1ccc(Cl)cc1 (configuration not stated)	n	n	n	n
CCCCCn1c(-c2ccco2)nc2nc3ccccc3nc21	35µM	n	u	n
COC(=O)C1=C(C(=O)OC)C(c2cc(Br)ccc2O)c2sc(=O)[nH]c2S1 (configuration not stated)	45µM	n	n	n
Cc1ccc(C)c(NCC(=O)c2ccc(Cl)cc2)c1	35.5µM	n	n	n
COc1ccc([C@H]2CC(=O)C[C@@H](CCn3cc(-c4cccnc4)nn3)O2)cc1	n	x	x	x
CCn1c(-c2cc3c(C(F)(F)F)nn(C)c3s2)n[nH]c1=S	10µM	n	n	n
CCOC(=O)c1ccc(NS(=O)C23CC4CC(CC(C4)C2)C3)cc1 (configuration not stated)	7.1µM	n	n	n

Screening results as filed in PubChem BioAssay.
